Screening results from PubChem.
miR122 inh: miR-122 inhibition in Huh7 cells; Huh7 miR-122 Renilla luciferase sensor, 48 h; neutral wells = 0, positive control = 100; 0.3% of 340,000 active; activation (reporter increase), % at 12.5 µM;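 active = mean replicate activation score at least 90 and every replicate individually at or above 90; inconclusive = only one of the two criteria met; inactive = neither criterion met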;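 also: higher luciferase means less miR-122 activity so hits act as miR-122 inhibitors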
esBAF inh: SWI/SNF esBAF complex inhibition; mouse ES cells, Bmi1-luciferase knock-in reporter, 24 h; 100% = twice the neutral-well signal; reporter increase, % at 12.5 µM; 2% of 350,000 active; AID 602393; in the data active = activation above about 40%; inconclusive = no clear call, values can overlap the other calls;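 also: 0% = median of the plate's neutral control wells and 100% = double that signal; a rise in the Bmi1 reporter signal indicates esBAF inhibition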
MITF TRPM1 HTS: increases MITF-driven TRPM1 promoter luciferase signal | AID 588334 | activation, % at 12.5 µM | 0.75% of 300,000 active | SK-MEL-5 TRPM1-promoter luciferase, 24 h; % of positive control, neutral wells = 0;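 active = mean activation of at least 80% with every replicate also reaching 80%; inconclusive = mean reaches 80% but some replicate falls short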;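 also: 0% = neutral control wells and 100% = parthenolide positive control wells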
Wnt act: Wnt/beta-catenin pathway activation. Wnt/beta-catenin reporter cell assay, activator, plate reader. activation, % at 9.35 µM. 1.2% of 300,000 active; in the data active = activation above about 30%, passing the limit was not always enough; inconclusive = no clear call, values can overlap the other calls;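 also: 0% = neutral control wells and 100% = positive control wells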
Env fusion inh: inhibitors of HIV Env-mediated cell fusion; HeLa-JRFL Env/CEM21 cell fusion, luciferase; inhibition, % at 12.3 µM; 1.1% of 360,000 active;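 active = mean replicate inhibition score of at least 50 and every replicate individually at or above 50; inconclusive = only one of the two criteria met; inactive = mean below 50 and not all replicates reaching 50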;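 also: 0% = plate neutral controls and 100% = maraviroc near 300 nM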
An asterisk follows results filed as active; i = inactive; ? = inconclusive; . = not tested or not shown; [ ] = dose if it differs, or a comment. Only some compounds are listed: those with a hit (about 3.4% of all), similar ones and a draw of the others.

SMILES	miR122 inh	esBAF inh	MITF TRPM1 HTS	Wnt act	Env fusion inh
Cc1nc2ccccc2n1CC(=O)NCc1ccccc1	-4	-13	-23	-8	83*
Fc1cccc(CSc2ncnc3c2ncn3C2CCCCO2)c1 (stereo unspecified)	-6	83*	98*	-1	-5
O=C1NC(c2ccc(Cl)cc2)Nc2ccccc21 (stereo unspecified)	.	.	-10	-2	-2
O=C(NCC[C@@H]1CC[C@@H](NC(=O)c2ccc3c(c2)OCO3)[C@H](CO)O1)Nc1ccc(Cl)cc1	.	63*	.	.	-10[16.7 µM]
COc1ccccc1NC(=O)Cn1nnc(C(=O)Nc2ccccc2)c1N	9	-3	-13	-1	-11
COc1cccc(C(=O)O/N=C(\N)c2ccncc2)c1	0	37	53	0	.
O=c1nc(/C=C/c2ccc(O)c(O)c2)oc2ccccc12	-11	-11	82*	.	.
Cc1ccc(NC(=O)CSc2nnc(C3CC3)n2CC2CCCO2)c(C)c1 (stereo unspecified)	-2	1	2	-1	-5
C[C@H](CO)N1C[C@H](C)[C@H](CN(C)C(=O)c2cc(-c3ccccc3)on2)OCc2cn(nn2)CCCC1=O	3[16.7 µM]	-1	.	.	.
CC(c1nccs1)N(C)C(=O)CCc1nnc(-c2ccc(-c3ccccc3)cc2)o1 (stereo unspecified)	.	.	-3	8	31
Cc1cc(C)cc(NC(=S)N=Nc2c(O)n(C)c3ccc(S(=O)(=O)N4CCOCC4)cc23)c1	-1	-4	-18	-4	41
Cn1nccc1-c1ccc(C(=O)Nc2cccc(NS(C)(=O)=O)c2)c2occc12	9	46*	.	4	.
COc1ccc(/C=C/C(=O)c2ccc(Cl)s2)cc1O	-13	56*	.	.	-65
COc1ccc(-c2cn3cc(C(=O)NN)ccc3n2)cc1	.	.	40	12	-24
O=c1c2ccccc2nc2ccc(N3CCOCC3)nn12	-9	.	46	?	-35
COc1ccc([Si](C)(C)[C@H]2[C@H](CCn3cc(CCO)nn3)O[C@@]3(C(=O)N(C)c4c(Br)cc(C)cc43)[C@@H]2C)cc1	.	.	.	.	30[16.7 µM]
Cc1ccc(-c2noc(C3CCCN(C(=O)c4ccccc4Br)C3)n2)cc1 (stereo unspecified)	.	51*	10	3	-18
Cc1ccccc1Cn1nnc(-c2ccc3c(c2)OCO3)n1	-1	51*	70	.	.
Cc1noc(C)c1S(=O)(=O)Nc1cccc2c1O[C@H](CN(C)Cc1ccc(C(F)(F)F)cc1)[C@H](C)CN([C@H](C)CO)C2=O	16[16.7 µM]	4	.	.	59*[16.7 µM]
CCOC(=O)c1cnc2cc(-c3ccc(C)cc3)nn2c1C	-6	71*	.	-2	1
O=C(C[C@H]1CC[C@H]2[C@@H](COC[C@@H](O)CN2S(=O)(=O)c2cccc(Cl)c2)O1)N1CCCCC1	-1[16.7 µM]	-2	.	.	15[16.7 µM]
CC1=C(C(=O)OCc2ccc3c(c2)OCO3)C(c2ccccc2OCc2ccccc2)NC(=O)N1 (stereo unspecified)	.	.	-5	-4	61*
COc1ccccc1Cc1c(-c2cccc(Cl)c2)nc2ccc(Br)cn12	2	42*	.	5	2
O=C(NC(=S)Nc1nc(-c2ccc(Br)cc2)cs1)c1ccco1	.	.	2	1	-18
C[C@@H]1CN([C@@H](C)CO)C(=O)c2cc(NC(=O)Nc3ccc4c(c3)OCO4)ccc2O[C@@H](C)CCCCO[C@@H]1CN(C)S(=O)(=O)c1cn(C)cn1	6[16.7 µM]	47*	.	.	11[16.7 µM]
SMILES	miR122 inh	esBAF inh	MITF TRPM1 HTS	Wnt act	Env fusion inh
COc1ccc(NC(=O)Nc2ccc3c(c2)C(=O)N([C@@H](C)CO)C[C@@H](C)[C@H](CN(C)S(=O)(=O)c2ccc(C)cc2)OCCCC[C@@H](C)O3)cc1	-4[16.7 µM]	6	.	.	18[16.7 µM]
CCN(CC)S(=O)(=O)c1cccc(C(=O)NC(C(=O)NCCc2ccccn2)C(C)C)c1 (stereo unspecified)	0	.	0	-3	22
O=[N+]([O-])c1ccc(S(=O)(=O)NN=Cc2ccc3c(c2)OCO3)cc1	1	0	2	-2	-52
NNc1nc2c(-c3ccc(F)cc3)nnn2c2ccccc12	30	33	43	39*	-80
C[C@H]1CN([C@@H](C)CO)C(=O)c2cccc(NC(=O)c3ccncc3)c2O[C@@H]1CN(C)C(=O)Nc1ccc(F)cc1	11[16.7 µM]	0	.	.	.
C=CCOc1cccc(/C=C/c2nc3ccccc3c(=O)[nH]2)c1	-1	-3	82*	12	-112
CC1=C2[C@@H](c3ccccc3)OB(O)C[C@@H]2n2c(=O)n(-c3ccccc3)c(=O)n2C1	.	.	.	.	1[16.7 µM]
Cc1cccc(NC(=S)N=Nc2c(O)n(C)c3ccc(S(=O)(=O)N4CCOCC4)cc23)c1	-2	.	-14	-11	58*
C[C@H](CO)N1C[C@H](C)[C@@H](CN(C)CC2CC2)Oc2c(NC(=O)C3CC3)cccc2C1=O	149*[16.7 µM]	-18	7	-1	44
Cc1cc2sc3ccc(C#CC4(O)CCCCC4)cc3c(=O)c2cc1C	-4	-84	-96	-23	65*
CCCCNC(=O)c1cccc(NC(=O)C(=O)c2ccccc2NC(C)=O)c1	1	2	-7	-2	-9
Cc1ccc(S(=O)(=O)N(C)C[C@H]2Oc3c(NC(=O)C4CCCCC4)cccc3C(=O)N([C@@H](C)CO)C[C@@H]2C)cc1	31[16.7 µM]	8	.	.	19[16.7 µM]
CC(=O)c1ccc(-c2nnc(CCC(=O)N3CCCC(C(=O)CC(C)C)C3)o2)s1 (stereo unspecified)	-2	83*	73	-1	-38
Cc1ccccc1Nc1nn2c(=O)c3ccccc3nc2s1	1	38	43	35*	-134
Cc1nc(C(=O)Nc2ccccc2)sc1C1(C)CC(c2cccnc2)=NO1 (stereo unspecified)	2	46*	53	22	-20
Cc1cc(-c2nnc(-c3cccc(Cl)c3)o2)no1	-6	.	.	53*	-23
COc1ccc(C(=O)Nc2cc(OC)nc(OC)n2)cc1	5	24	92*	.	.
Clc1nc2ccccc2cc1-c1nnn(-c2ccccc2)n1	.	62*	.	27	-192
CO[C@H]1CN(C)C(=O)c2cc(NC(=O)Nc3c(C)noc3C)ccc2OC[C@H](C)N(C)C[C@H]1C	.	0	.	.	3[16.7 µM]
N=C1C(c2nc3ccccc3s2)=C(O)CN1Cc1ccco1	5	53*	88*	.	-118
Cc1cc(/C=C2/C(=O)N(C)C(=S)N2C)ccc1N1CCCC1	16	78*	55	44*	-49
COc1ccc(NC(=O)CSc2ccccc2)c(OC)c1	7	56*	39	.	.
FC(F)(F)c1nc(-c2cccs2)ncc1-c1nnnn1-c1ccc(Cl)cc1	.	.	0	.	70*
COc1ccc(-c2cccc(-c3cc(=O)oc4cc(OC)c(OC)c(OC)c34)c2)cc1	10	13	-12	-1	50*
Cc1ccc(SCc2c(C#N)c3ccccc3n2C)cc1	-1	6	.	-1	.
SMILES	miR122 inh	esBAF inh	MITF TRPM1 HTS	Wnt act	Env fusion inh
CC1(C)NC(=O)N(CC(=O)OCc2cc(=O)n3cc(Br)ccc3n2)C1=O	.	.	4	-1	14
CC(NCC(O)COCCC12CC3CC(CC(C3)C1)C2)c1ccccc1 (stereo unspecified)	.	.	-55	-12	73*
C[C@@H]1CCCCO[C@H](CN(C)C(=O)Nc2ccccc2)[C@H](C)CN([C@@H](C)CO)C(=O)c2cc(NC(=O)C3CCCCC3)ccc2O1	0[16.7 µM]	0	.	.	-3[16.7 µM]
CCN1[C@@H]2c3ccc(-c4cccc(F)c4)c(=O)n3C[C@@H]2[C@@H](CO)[C@@H]1C(=O)N[C@@H](C)c1ccccc1	6[16.7 µM]	-5	.	.	.
COc1cccc(CN2CCC2(C)C(=O)Nc2cccc(Oc3ccccc3)c2)c1OC (stereo unspecified)	-6	8	.	-2	86*
Cc1ccc(S(=O)(=O)N2CC[C@@H]3[C@H]2c2cc(C#Cc4cccnc4)ccc2N(C)[C@H]3CO)cc1	-15[16.7 µM]	9	.	.	.
